Here are results for 24 compounds from PubChem BioAssay (NCATS).

Molecules are shown by their SMILES. Results filed as inconclusive are left out. Where a call stands in place of a potency, no number is given. Activity calls are given as the source filed them. Calls follow the shape of the full dose curve.

Sequence of Atrial natriuretic peptide receptor 1 (Homo sapiens) (P16066 whole entry, looked up): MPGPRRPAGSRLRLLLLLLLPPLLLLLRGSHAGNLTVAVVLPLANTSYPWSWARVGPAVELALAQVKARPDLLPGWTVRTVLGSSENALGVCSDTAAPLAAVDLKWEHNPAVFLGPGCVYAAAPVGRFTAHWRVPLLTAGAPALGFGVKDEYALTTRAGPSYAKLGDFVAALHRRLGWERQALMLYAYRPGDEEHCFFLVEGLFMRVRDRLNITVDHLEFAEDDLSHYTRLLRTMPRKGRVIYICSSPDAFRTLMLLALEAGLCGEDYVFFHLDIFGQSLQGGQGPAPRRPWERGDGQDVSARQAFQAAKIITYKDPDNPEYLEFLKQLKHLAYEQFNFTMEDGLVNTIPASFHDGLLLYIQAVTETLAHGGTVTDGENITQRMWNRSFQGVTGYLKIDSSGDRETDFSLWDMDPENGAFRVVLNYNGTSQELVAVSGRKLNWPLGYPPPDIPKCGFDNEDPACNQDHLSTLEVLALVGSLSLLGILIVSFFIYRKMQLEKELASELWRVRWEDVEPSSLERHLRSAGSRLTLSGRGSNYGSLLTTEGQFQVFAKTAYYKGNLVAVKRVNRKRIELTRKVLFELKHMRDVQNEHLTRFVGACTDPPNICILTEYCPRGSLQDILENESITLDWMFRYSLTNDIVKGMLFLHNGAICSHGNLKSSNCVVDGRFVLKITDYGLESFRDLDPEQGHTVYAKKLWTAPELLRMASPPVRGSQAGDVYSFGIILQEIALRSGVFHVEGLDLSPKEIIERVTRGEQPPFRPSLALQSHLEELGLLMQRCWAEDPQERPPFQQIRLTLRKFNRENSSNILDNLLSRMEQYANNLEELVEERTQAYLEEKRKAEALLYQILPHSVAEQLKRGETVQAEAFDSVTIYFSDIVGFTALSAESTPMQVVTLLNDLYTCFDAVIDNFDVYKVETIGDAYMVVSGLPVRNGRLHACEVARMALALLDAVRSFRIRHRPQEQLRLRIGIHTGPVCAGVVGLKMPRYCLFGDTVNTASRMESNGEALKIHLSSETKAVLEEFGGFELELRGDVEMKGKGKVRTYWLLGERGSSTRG

The target of the test is Atrial natriuretic peptide receptor 1 (Homo sapiens) (UniProt P16066). Briefly: Natriuretic polypeptide receptor (hNpr1) antagonism - Pilot screen (AID 1347049).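 Also: agonist-evoked cGMP luminescence read 20 min after hNppA addition.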 To be noted: hNpr1 cells, antagonist mode cGMP read-out; series mostly up to 57.5 µM. The gist of the method:
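HEK293 cells expressing hNpr1 and GloSensor cGMP luciferase, 1500/well, loaded with 2% GloSensor reagent 2 h, compound 30 min at room temperature; luminescence read before and 20 min after 0.1 nM hNppA stimulation.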
As for `NCc1cc(=O)[nH]o1`, the Potency entry is “inactive”. Turning to `Clc1cnc(Oc2ccc(Oc3ncc(Cl)cc3Cl)cc2)c(Cl)c1`, the Potency entry is “inactive”.

Turning to `NC(CP(=O)(O)O)C(=O)O` (centres undefined), the Potency entry is “inactive”.

Regarding `CNCCc1ccc(O)c(O)c1`, the Potency result was “inactive”. Then `O=C(O)CC[N+](=O)[O-]`, with “inactive”; and `c1ccc2sc(C3(N4CCCCC4)CCCCC3)cc2c1`, with “inactive”; and `NC(CCP(=O)(O)O)C(=O)O` (centres undefined), with “inactive”. For the compound `C[C@@H]1O[C@H](C[N+](C)(C)C)C[C@H]1O`, the Potency result was “inactive”.

For `NCCc1c[nH]c2ccccc12`, the Potency result is “inactive”. `NC(=NCCC[C@H](N)C(=O)O)N[N+](=O)[O-]`: the Potency result was “inactive”. With `COc1cc(C(O)CN)ccc1O` (centres undefined), the Potency result was “inactive”.

`CC(C)Oc1cccnc1N(C)C1CCN(Cc2ccccc2)CC1`: the Potency entry is “inactive”. With `C[C@]12CCC3C(CC[C@H]4C[C@H](O)CC[C@]34C)C1CC[C@@H]2C(=O)CO` (some centres undefined), the Potency entry is “inactive”. For the compound `Cn1cnc(CCN)c1`, the Potency result was “inactive”.

`C=CCN1CC[C@]23CCCCC2[C@H]1Cc1ccc(O)cc13` (some centres undefined): the Potency result is “inactive”. On to `NCCc1c[nH]c2ccc(O)cc12`, for which the Potency entry was “inactive”. For the compound `O=C(O)Cc1cnc[nH]1`, the Potency entry is “inactive”. Take `CS(=N)(=O)CC[C@H](N)C(=O)O` (some centres undefined): the Potency result was “inactive”. Then `NC1CCc2cc(O)c(O)cc2C1` (centres undefined), with “inactive”. Then `CCCN(CCC)C1CCc2ccc(O)cc2C1` (centres undefined), with “inactive”.

For the compound `NC(N)=NOCCC(N)C(=O)O` (centres undefined), the Potency entry is “inactive”. With `CCCN(CCC)[C@@H]1CCc2ccc(O)cc2C1`, the Potency entry was “inactive”. Consider `Cc1nccc2c1[nH]c1ccccc12`, for which the Potency result is “inactive”. As for `C[N+]1(C)C2CCC1CC(OC(=O)C(CO)c1ccccc1)C2` (centres undefined), the Potency entry was “inactive”.
